39 molecules from the antibiotic and cytotoxicity screens of Wong et al. (2023) can be followed below.

The whole screen tested about 39,000 compounds, of which about 3,300 (8.5%) were called active. The sample holds actives, similar compounds and a random draw of the others, so the mix is not that of the screen.

This test has as its system HepG2. The test is described as follows: cytotoxicity call (relative viability < 0.9). Conditions: 10 µM.
Take `C[C@H]1CN([C@@H](C)CO)C(=O)Cc2cc(NC(=O)CCCCCC(=O)Nc3ccccc3N)ccc2O[C@@H]1CN(C)CC1CCCCC1`: the cytotoxicity call is “inactive”. As for `C[C@@H]1CN([C@H](C)CO)C(=O)c2cccc(NC(=O)c3cnccn3)c2O[C@H]1CN(C)CC1CCCCC1`, the cytotoxicity call is “inactive”.

Take `COc1ccc(CN(C)C[C@@H]2OCCCC[C@H](C)Oc3ccc(NC(=O)Nc4ccc(C(F)(F)F)cc4)cc3C(=O)N([C@H](C)CO)C[C@@H]2C)cc1`: the cytotoxicity call was “active”. As for `O=C(C[C@H]1C=C[C@H](NC(=O)c2cccnc2)[C@@H](CO)O1)NCCN1CCCCC1`, the entry is “active”; as for `COc1cc2nc(N3CCN(C(=O)C4CCCO4)CC3)nc(N)c2cc1OC.Cl` (centres undefined), “active”. Consider `C[C@H](CO)N1C[C@H](C)[C@@H](CN(C)Cc2ccc(C(F)(F)F)cc2)OCCCC[C@H](C)Oc2ccc(NC(=O)Nc3ccc(F)cc3)cc2C1=O`, for which the cytotoxicity call was “inactive”.

In the case of `C[C@H]1COC(=O)[C@@H](Cc2ccc(F)cc2)CCC=CC[C@@H](CC(=O)N[C@H](CO)Cc2ccccc2)C(=O)N1`, the cytotoxicity call was “inactive”. For `CN1CCN(C(=O)C[C@H]2CC[C@H]3[C@@H](COc4ccc(NC(=O)C5CCOCC5)cc4C(=O)N3C)O2)CC1`, the cytotoxicity call was “inactive”.

Consider `CCOC(=O)[C@H]1C/C=C/C[C@H](C(=O)OCC)C(=O)O[C@H]2[C@@H](OC)O[C@H](CO)[C@@H](OC(=O)c3c(OC)cccc3OC)[C@@H]2OC1=O`, for which the cytotoxicity call is “inactive”.

For `C[C@@H]1CCCCO[C@H](CN(C)C(=O)Nc2cccc3ccccc23)[C@@H](C)CN([C@H](C)CO)C(=O)c2cc(NC(=O)NC3CCCCC3)ccc2O1`, the cytotoxicity call was “inactive”. For the molecule `C[C@@H]1CN([C@H](C)CO)C(=O)c2cc(NC(=O)Nc3ccccc3)ccc2O[C@@H](C)CCCCO[C@@H]1CN(C)C(=O)C1CCCCC1`, the cytotoxicity call is “inactive”. As for `C[C@H](CO)N1C[C@H](C)[C@@H](CN(C)Cc2ccc(C(F)(F)F)cc2)Oc2c(NC(=O)NC3CCCCC3)cccc2C1=O`, the cytotoxicity call was “inactive”.

With `O=C(N[C@@H](c1ccccc1)c1ccc2ccccc2n1)C1CCN(CCOc2ccc(Cl)cc2)CC1`, the cytotoxicity call is “inactive”. The value for `C[C@@H]1CCCCO[C@@H](CN(C)C(=O)Nc2ccc3c(c2)OCO3)[C@H](C)CN([C@H](C)CO)C(=O)c2cc(NS(=O)(=O)c3ccccc3)ccc2O1` was “inactive”; that for `C[C@H](CO)N1C[C@H](C)[C@@H](CN(C)Cc2ccc(Cl)c(Cl)c2)OCCCC[C@H](C)Oc2ccc(NS(=O)(=O)c3ccc(Cl)cc3)cc2C1=O` was “inactive”; that for `COc1ccc(NC(=O)N(C)C[C@@H]2OCCCC[C@@H](C)Oc3ccc(NS(=O)(=O)c4ccc(C)cc4)cc3C(=O)N([C@H](C)CO)C[C@H]2C)cc1` was “inactive”. `Clc1ccc(C(Cn2ccnc2)OCc2ccsc2Cl)c(Cl)c1` (centres undefined): the cytotoxicity call is “inactive”. For the molecule `CC(=O)N1CCO[C@H]2CCN(C(=O)c3ccn(C)n3)C[C@H]21`, the cytotoxicity call is “inactive”.

With `C[C@H]1CCCCO[C@@H](CN(C)Cc2ccc(C(F)(F)F)cc2)[C@@H](C)CN([C@@H](C)CO)C(=O)c2cc(NC(=O)NC3CCCCC3)ccc2O1`, the cytotoxicity call is “active”.

For `COc1ccc(-n2c(C)cc(CN)c2C)cc1`, the cytotoxicity call is “inactive”. The value for `COc1ccc(CN2C[C@@H](C)[C@H](OC)CN(C)C(=O)c3cc(NC(=O)c4nc5ccccc5s4)ccc3OC[C@@H]2C)cc1` was “active”; that for `Cc1noc(C)c1NC(=O)Nc1ccc2c(c1)C(=O)N([C@@H](C)CO)C[C@H](C)[C@@H](CN(C)Cc1ccccc1)OCCCC[C@H](C)O2` was “inactive”. The value for `C[C@@H]1CN([C@@H](C)CO)C(=O)c2c(c3ccccc3n2C)-c2ccccc2CO[C@H]1CN(C)C(=O)c1ccc(F)cc1` was “inactive”.

`CN1C(=O)c2cc(NC(=O)C3CCOCC3)ccc2OC[C@@H]2O[C@@H](CC(=O)NCc3ccc4c(c3)OCO4)CC[C@H]21`: the cytotoxicity call is “inactive”. Take `NCc1ccc2occc2c1`: the cytotoxicity call is “inactive”. As for `Cc1nc(-c2ccncc2)sc1CN`, the entry is “inactive”; as for `C[C@H]1CN([C@@H](C)CO)C(=O)c2cc(NS(=O)(=O)c3ccc(Cl)cc3)ccc2O[C@H]1CN(C)Cc1ccc(Oc2ccccc2)cc1`, “inactive”. The value for `O=C(Nc1ccno1)N1CCOCC1` was “inactive”; that for `C[C@H](CO)N1C[C@H](C)[C@H](CN(C)S(=O)(=O)c2ccccc2)Oc2ccc(NC(=O)Nc3cccc4ccccc34)cc2C1=O` was “inactive”; that for `C[C@@H]1CN([C@H](C)CO)C(=O)c2cccc(NC(=O)c3cnccn3)c2O[C@@H]1CN(C)C(=O)NC1CCCCC1` was “inactive”. `COc1ccc(NC(=O)Nc2ccc3c(c2)C(=O)N([C@@H](C)CO)C[C@H](C)[C@@H](CN(C)Cc2ccc(Oc4ccccc4)cc2)O3)cc1`: the cytotoxicity call was “inactive”. `COc1ccccc1C(=O)Nc1ccc2c(c1)C(=O)N(C)[C@H]1CC[C@H](CC(=O)NCc3ccc(Cl)c(Cl)c3)O[C@H]1CO2`: the cytotoxicity call is “active”. As for `C[C@H]1CN([C@@H](C)CO)C(=O)c2c(c3ccccc3n2C)-c2ccccc2CO[C@@H]1CN(C)Cc1ccc(O)cc1`, the entry is “inactive”; as for `COc1ccc(NC(=O)Nc2ccc3c(c2)C(=O)N([C@@H](C)CO)C[C@H](C)[C@@H](CN(C)Cc2ccccc2)OCCCC[C@@H](C)O3)cc1`, “inactive”; as for `Cc1noc(C)c1S(=O)(=O)Nc1ccc2c(c1)CC(=O)N([C@@H](C)CO)C[C@H](C)[C@H](CN(C)Cc1ccc3c(c1)OCO3)O2`, “inactive”.

Consider `Cc1ccc(S(=O)(=O)N[C@@H]2CC[C@H](CCNC(=O)CN3CCOCC3)O[C@H]2CO)cc1`, for which the cytotoxicity call was “inactive”.

Turning to `COCC(=O)N(C)C[C@@H]1Oc2cc(C#Cc3ccccc3)ccc2S(=O)(=O)N([C@@H](C)CO)C[C@@H]1C`, the cytotoxicity call is “inactive”.

As to `C[C@H]1CN([C@@H](C)CO)C(=O)c2cccc(NC(=O)c3ccc(-c4nccs4)cc3)c2O[C@@H]1CN(C)Cc1ccc(C(F)(F)F)cc1`, the cytotoxicity call was “active”. With `C[C@H]1CN([C@@H](C)CO)S(=O)(=O)c2ccc(-c3cccnc3)cc2O[C@@H]1CN(C)C(=O)NC1CCCC1`, the cytotoxicity call was “inactive”.
